This note sets out measurements from PubChem BioAssay (EPA / NIEHS).

Where “and” joins values, the source holds several entries; their conditions need not be identical. Equal entries are not always repeated. The source holds several records for some structures; these can differ, active in one and inactive in another. Calls of active or inactive are those of the source. The calls were made as follows: active = hit-call score of the fitted dose curve at least 0.9, where 1 is the maximum; inactive = score below 0.9.

Chain of Broad substrate specificity ATP-binding cassette transporter ABCG2 (Homo sapiens) (Q9UNQ0 whole entry, looked up): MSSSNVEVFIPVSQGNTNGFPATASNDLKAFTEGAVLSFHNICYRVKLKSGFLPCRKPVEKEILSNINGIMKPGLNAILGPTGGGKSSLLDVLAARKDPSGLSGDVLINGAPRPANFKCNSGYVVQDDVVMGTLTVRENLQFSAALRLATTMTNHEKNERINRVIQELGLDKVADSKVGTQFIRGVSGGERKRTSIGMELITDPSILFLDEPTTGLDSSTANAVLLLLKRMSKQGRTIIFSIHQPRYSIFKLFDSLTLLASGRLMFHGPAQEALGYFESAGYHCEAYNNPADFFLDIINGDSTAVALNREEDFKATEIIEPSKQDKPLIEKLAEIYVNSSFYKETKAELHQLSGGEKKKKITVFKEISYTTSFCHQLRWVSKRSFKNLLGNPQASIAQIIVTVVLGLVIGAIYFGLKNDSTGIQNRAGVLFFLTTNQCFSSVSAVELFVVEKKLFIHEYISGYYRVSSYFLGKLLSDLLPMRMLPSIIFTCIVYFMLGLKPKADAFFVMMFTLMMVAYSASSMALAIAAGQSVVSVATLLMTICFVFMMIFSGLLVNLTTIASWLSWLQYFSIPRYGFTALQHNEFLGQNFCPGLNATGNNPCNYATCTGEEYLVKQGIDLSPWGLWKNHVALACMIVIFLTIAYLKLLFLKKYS

Read-out in this assay: Broad substrate specificity ATP-binding cassette transporter ABCG2 (Homo sapiens) (UniProt Q9UNQ0)
Nature of the assay: LTEA_HepaRG_ABCG2: Life Technologies and Expression Analysis (LTEA) Assay for ABC Transporter (ABCG2) using HepaRG (AID 2283465). The note with it: mRNA level, 48 h; actives raise or lower the signal. The protocol:
LTEA_HepaRG is a cell based, multiplexed-readout assay that uses HepaRG, a human liver cell line, with measurements taken at 48 hours after chemical dosing on a 96-well plate.LTEA_HepaRG_ABCG2 is one of 102 assay component(s) measured in the LTEA HepaRG cell culture assay. It is a marker of Steatosis/NR mediated transport.Data from the assay component LTEA_HepaRG_ABCG2 was analyzed into 1 endpoint. This assay endpoint, LTEA_HepaRG_ABCG2, was analyzed with bidirectional fitting relative to DMSO as the negative control and baseline of activity. Using a type of inducible reporter, measures of mRNA induction for gain or loss-of-signal activity can be used to understand regulation of transcription factor activity. To generalize the intended target to other relatable targets, this assay endpoint is annotated to the transporter intended target family, where the subfamily is ABC transporter.
A total of 1060 chemcials from the ToxCast library were tested in eight-point concentration-response experiments. Cell culture and cytotoxicity assays were conducted at Thermo Fisher Scientific's Custom Services facility (Madison, WI). A single lot of human HepaRG cells (Thermo Fisher Scientific, Frederick, MD) was used for the cell culture experiments. 96-well format collagen type I coated plates of human HepaRG cells were prepared using established methods. Briefly, cryopreserved HepaRG cells were thawed, plated at a density of approximately 100,000 cells/well in HepaRG Thaw, Plate, and General Purpose media (HPRG770, Thermo Fisher Scientific), and incubated for 48 hours. 0.5% DMSO was selected as vehicle control to balance the requisite need of DMSO in HepaRG cultures to maintain differentiation (for example, baseline metabolism, proportions of hepatocytes vs. cholangiocytes), while enabling further hepatic receptor pathway activation (for example, PXR and CAR) in response to chemical exposure. 48 hours after plating, the culture medium was replaced with HepaRG Serum-Free Incudtion Media. Cells were exposed to each test chemical in duplicate and maintained in CO2 incubators for another 48 hours. Chemical plates were thawed to room temperature and 200x concentrations of treatment groups were prepared. 8-point conentration-reponse curves were made with the highest exposure at 100 uM, followed by half-log dilutions, all in 0.5% DMSO. Each test plate contained variouse controls, induction positive controls (1mM phenobarbital), cytotoxicity positive controls ([…] aflatoxin B1), vehicle controls (0.5% DMSO), and total lysis controls (0.5% DMSO). Cell morphology images were taken using an Essen IncuCyte FLR automated microscope, with six 96-well plates imaged in about 24 minutes. Images were captured and exported and JPEG files. Spent culture media was transfered to black-well plates for the LDH assay, and remaining media was sorted at -80 C for later use. Cells were treated with RLT buffer and frozen until shipped for gene expression analysis. Total RNA was isolated from the cell suspension in 75 uL of Buffer RLT (Qiagen, Germantown, MD 20874) by Quintiles/Expression Analysis (Durham, NC) using a custom isolation procedure. Total RNA from each plate well was transferred to a preamplification plate. Fluidigm's 96.96 Dynamic ArrayTM (Fluidigm, Amsterdam, the Netherlands) technology was used for gene expression analyses by quantitative reverse transcription polymerase chain reaction (qRT-PCR, performed by Quintiles/Expression Analysis, Durham, NC)89. Standard TaqManTM Assays (Applied Biosystems/ThermoFisher Scientific, Foster City, CA) were used to assess the expression of 93 genes selected based on their selectivity and sensitivity to important hepatic receptors known to be modulated by environmental chemicals; importance in human hepatocyte functionality; and hepatotoxicity. […]
With `Cc1cc(Cl)ccc1OCC(=O)O`, the result was inactive.
On to `N#CC(CCc1ccc(Cl)cc1)(Cn1cncn1)c1ccccc1` (stereo not given), for which the AC50 was 50 µM (active).
Regarding `CC(C)C1(C)N=C(c2nc3ccccc3cc2C(=O)O)NC1=O` (stereo not given), the molecule was called inactive.
Still for that read-out and setting: under `COP(=S)(OC)Oc1nc(Cl)c(Cl)cc1Cl` stands “inactive”.
In the case of `CO/C=C(/C(=O)OC)c1ccccc1Oc1cc(Oc2ccccc2C#N)ncn1`, the half-maximal activity concentration (AC50) is 32 µM (active) and 25.5 µM (active) and 12.6 µM (active).
Take `CCOP(=S)(OCC)SCn1c(=O)oc2cc(Cl)ccc21`: the result was inactive.
On to `CCCN(CCC)c1c([N+](=O)[O-])cc(S(N)(=O)=O)cc1[N+](=O)[O-]`, for which the half-maximal activity concentration (AC50) was 15.8 µM (active) and the molecule was classed as inactive.
As for `Fc1ccc(Oc2ccnc3cc(Cl)cc(Cl)c23)cc1`, the AC50 was 50 µM (active).
The same measure, in the same setting: under `CC(C)Oc1cc(-n2nc(C(C)(C)C)oc2=O)c(Cl)cc1Cl` stands 26 µM (active); under `COC(=O)N(OC)c1ccccc1COc1ccn(-c2ccc(Cl)cc2)n1`, 25 µM (active).
For `Cc1c(F)c(F)c(COC(=O)C2C(/C=C(\Cl)C(F)(F)F)C2(C)C)c(F)c1F` (stereo not given), the result was inactive.
Still for that read-out and setting: under `CNC(=S)S` stands “inactive”; under `COc1cnc(OC)n2nc(NS(=O)(=O)c3c(OCC(F)F)cccc3C(F)(F)F)nc12`, “inactive”; under `CNC(=O)ON=CC(C)(C)SC`, “inactive”.
Same read-out and setting: to `CCNc1nc(Cl)nc(NC(C)C)n1` belongs “inactive”.
For `CC1COC(Cn2cncn2)(c2ccc(Oc3ccc(Cl)cc3)cc2Cl)O1` (stereo not given), the concentration at half-maximal activity (AC50) is 12.6 µM (active).
On the same count and under the same terms, to `CCCC1COC(Cn2cncn2)(c2ccc(Cl)cc2Cl)O1` (stereo not given) belongs 22.2 µM (active).
For the molecule `COc1nc(NC(C)C)nc(NC(C)C)n1`, the result was inactive.
Turning to `CCCCOC(=O)c1ccccc1C(=O)OCCCC`, the molecule was classed as inactive.
Still for that read-out and setting: under `CCCCC(CC)COC(=O)c1ccccc1C(=O)OCC(CC)CCCC` (stereo not given) stands “inactive”.
In the case of `CCOc1cc(Oc2ccc(C(F)(F)F)cc2Cl)ccc1[N+](=O)[O-]`, the AC50 is 9.39 µM (active).
As for `COP(N)(=O)SC` (stereo not given), the call was inactive.
Same read-out and setting: under `CC(Oc1ccc(Cl)cc1Cl)C(=O)O` (stereo not given) stands “inactive”; under `CS/C(C)=N/OC(=O)N(C)SN(C)C(=O)O/N=C(\C)SC`, “inactive”; under `CCOC(=O)C(Cl)Cc1cc(-n2nc(C)n(C(F)F)c2=O)c(F)cc1Cl` (stereo not given), “inactive”.
As for `N#Cc1cc(Br)c(O)c(Br)c1`, the AC50 is 10.2 µM (active).
In the case of `COC(=O)C=C(C)OP(=O)(OC)OC`, the result was inactive.
With `O=C(O)COc1nc(Cl)c(Cl)cc1Cl`, the call was inactive.
Still for that read-out and setting: to `COc1ccc(C(c2ccc(OC)cc2)C(Cl)(Cl)Cl)cc1` belongs “inactive”; to `CN(C)C(=S)SSC(=S)N(C)C`, “inactive”; to `COC(=O)C(C)Oc1ccc(Oc2ccc(Cl)cc2Cl)cc1` (stereo not given), “inactive”.
Consider `CC(C)(C)c1ccc(CSc2cnn(C(C)(C)C)c(=O)c2Cl)cc1`, for which the concentration at half-maximal activity (AC50) was 2.89 µM (active).
Same read-out and setting: under `C=CCC1=C(C)C(OC(=O)C2C(C=C(C)C)C2(C)C)CC1=O` (stereo not given) stands 50 µM (active) and 79.2 µM (active).
In the case of `CCNc1nc(Cl)nc(NCC)n1`, the outcome was inactive.
Same read-out and setting: under `CCCCNC(=O)n1c(NC(=O)OC)nc2ccccc21` stands “inactive”.
For `O=C(Nc1ccccc1)Nc1ccnc(Cl)c1`, the AC50 was 83.9 µM (active).
`O=C(O)c1nc(Cl)ccc1Cl`: the molecule was called inactive.
With `CCc1nn(C)c(C(=O)NCc2ccc(C(C)(C)C)cc2)c1Cl`, the concentration at half-maximal activity (AC50) was 0.361 µM (active).
For `CC1=C(C(=O)Nc2ccccc2)SCCO1`, the outcome was inactive.

The term AC50 denotes the midpoint of the concentration-response curve, whichever way the signal moves.
